Assay results published in PubChem BioAssay (EPA / NIEHS).
Values joined by “and” are separate entries in the source; they are usually repeats but may differ in a detail not shown here. Equal entries are not always repeated. More than one record can exist for a structure, and the calls need not agree. Active and inactive are the calls of the source. The calls were made as follows: active = hit-call score of the fitted dose curve at least 0.9, where 1 is the maximum; inactive = score below 0.9.

Test: ATG_PXRE_CIS: Attagene CIS-FACTORIAL HepG2 Assay for human Pregnane X Receptor Element (PXRE) (AID 2282957)
Details: HepG2 Attagene CIS-FACTORIAL PXRE reporter, mRNA; actives raise or lower the signal
In short: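 Multiplexed cis-reporter assay in transiently transfected human HepG2 cells; 24 h chemical exposure. Reporter transcripts quantified by RT-PCR with fluorescent labeling and capillary electrophoresis.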
In the case of `Oc1ccc(C(c2ccc(O)cc2)(C(F)(F)F)C(F)(F)F)cc1`, the AC50 is reported as 4.15 µM (active) [middle of 4 runs].
For `Cc1cc(-c2ccc(N)c(C)c2)ccc1N`, the AC50 was 46.7 µM (active) and the outcome was “inactive”.
With `CCCCCCCCCc1ccc(O)cc1` the AC50 was 169 µM (active) and 11.1 µM (active) and the outcome was “inactive”.
With `CC(C)(c1ccccc1)c1ccc(O)cc1` the AC50 was 2.59 µM (active) [middle of 4 runs].
In the case of `ClC1=C(Cl)[C@]2(Cl)[C@@H]3[C@@H](Cl)[C@H]4O[C@H]4[C@@H]3C1(Cl)C2(Cl)Cl`, the AC50 is reported as 3.28 µM (active).
In the case of `CCC(=O)O[C@H]1CC[C@H]2[C@@H]3CCC4=CC(=O)CC[C@]4(C)[C@H]3CC[C@]12C`, the AC50 is reported as 26.7 µM (active) [middle of 4 runs].
For `NS(=O)(=O)C(F)(F)C(F)(F)C(F)(F)C(F)(F)C(F)(F)C(F)(F)C(F)(F)C(F)(F)F`, the AC50 was 246 µM (active) and the outcome was “inactive”.
With `Cc1cccc(C)c1N` the outcome was “inactive”.
For `O=C(O)C(F)(F)C(F)(F)C(F)(F)C(F)(F)C(F)(F)F`, the outcome was “inactive”.
In the case of `CCOC(=O)C(O)(c1ccc(Cl)cc1)c1ccc(Cl)cc1`, the AC50 is reported as 3.33 µM (active).
For `Cc1ccccc1[N+](=O)[O-]`, the outcome was “inactive”.
For `CC(C)(O)C(=O)Nc1ccc([N+](=O)[O-])c(C(F)(F)F)c1`, the AC50 was 20.9 µM (active) [middle of 4 runs].
In the case of `Sc1ccccc1`, the AC50 is reported as 25.4 µM (active) and the outcome is reported as “inactive”.
In the case of `O=C(N[C@H]1CN2CCC1CC2)c1cc2ccoc2cn1`, the outcome is reported as “inactive”.
With `OCC(O)CO` the AC50 was 15.9 µM (active) and the outcome was “inactive”.
For `CCCN(CCC)N=O`, the outcome was “inactive”.
For `CCC(C)(CC)c1cc(NC(=O)c2c(OC)cccc2OC)on1`, the AC50 was 0.202 µM (active).
